Calls of active or inactive are those of the source. How the source made its calls: active means hit-call score of the fitted dose curve at least 0.9, where 1 is the maximum; inactive means score below 0.9.
Test: APR_HepG2_CellLoss_24hr: Apredica 24-hour HepG2 Assay for Cell Loss (AID 2282908);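 on AC50: fit in both directions so a hit may be cell loss or gain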
Settings: high-content imaging
In short: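 Read-out: Hoechst 33342-stained nuclei counted by automated fluorescence imaging after formaldehyde fixation and Triton permeabilization. Ten concentrations, 0.39 to 200 uM, duplicate wells, 0.5% DMSO final. Gain or loss of signal fitted relative to DMSO baseline.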
In the case of `N#CN=C1SCCN1Cc1ccc(Cl)nc1`, the outcome was “inactive”.
For `CCCC(=NOCC)C1=C(O)CC(CC(C)SCC)CC1=O` (configuration not stated), the outcome was “inactive”.
In the case of `CC1(C)CCC(=Cc2ccc(Cl)cc2)C1(O)Cn1cncn1` (configuration not stated), the outcome was “inactive”.
In the case of `Cc1cc(C)nc(Nc2ccccc2)n1`, the outcome was “inactive”.
With `CCOc1nc(C(Cl)(Cl)Cl)ns1` the outcome was “inactive”.
For `CC(C)Nc1nc(Cl)nc(NC(C)C)n1`, the outcome was “inactive”.
For `O=c1n(Cl)c(=O)n(Cl)c(=O)n1Cl`, the outcome was “inactive”.
For `CCCN(CC)CC1COC2(CCC(C(C)(C)C)CC2)O1` (configuration not stated), the outcome was “inactive”.
For `Cc1nc(N(C)C)nc(OC(=O)N(C)C)c1C`, the outcome was “inactive”.
For `Clc1nc(Cl)nc(Nc2ccccc2Cl)n1`, the outcome was “inactive”.
For `CS(=O)(=O)c1ccc(C(=O)C2C(=O)CCCC2=O)c([N+](=O)[O-])c1`, the outcome was “inactive”.
In the case of `Nc1c(Cl)c(F)nc(OCC(=O)O)c1Cl`, the outcome was “inactive”.
For `CCN(CC)c1nc(C)cc(OP(=S)(OC)OC)n1`, the outcome was “inactive”.
With `CCCCC(O)(Cn1cncn1)c1ccc(Cl)cc1Cl` (configuration not stated) the AC50 was 88 µM (active).
In the case of `COc1ccc(-c2ccccc2)cc1NNC(=O)OC(C)C`, the outcome was “inactive”.
In the case of `CSC(=O)c1c(C(F)F)nc(C(F)(F)F)c(C(=O)SC)c1CC(C)C`, the outcome was “inactive”.
With `CCOC(=O)C(C)OC(=O)c1cc(Oc2ccc(C(F)(F)F)cc2Cl)ccc1[N+](=O)[O-]` (configuration not stated) the outcome was “inactive”.
For `O=P(O)(O)CCCl`, the outcome was “inactive”.
For `COCC(C)N(C(=O)CCl)c1c(C)csc1C` (configuration not stated), the AC50 was 115 µM (active).
In the case of `COC(=O)c1c(C(F)F)nc(C(F)(F)F)c(C2=NCCS2)c1CC(C)C`, the outcome was “inactive”.
With `CCN(CC)C(=O)C(C)Oc1cccc2ccccc12` (configuration not stated) the outcome was “inactive”.
With `CNC(=O)N(C)c1nnc(C(C)(C)C)s1` the outcome was “inactive”.
For `CCOP(=O)(OCC)Oc1nc(Cl)c(Cl)cc1Cl`, the outcome was “inactive”.
For `CC(C)C1(C)N=C(c2ncccc2C(=O)O)NC1=O` (configuration not stated), the outcome was “inactive”.
In the case of `CC(C)N1C(=O)c2ccccc2NS1(=O)=O`, the outcome was “inactive”.
In the case of `COC(=O)NC(=S)Nc1ccccc1NC(=S)NC(=O)OC`, the outcome was “inactive”.
For `CC(C)(C)C(=O)C(Oc1ccc(Cl)cc1)n1cncn1` (configuration not stated), the outcome was “inactive”.
With `CCC(C)n1c(=O)[nH]c(C)c(Br)c1=O` (configuration not stated) the outcome was “inactive”.
For `CCNP(=S)(OC)O/C(C)=C/C(=O)OC(C)C` (configuration not stated), the outcome was “inactive”.
For `CC(C)NC(=O)N1CC(=O)N(c2cc(Cl)cc(Cl)c2)C1=O`, the outcome was “inactive”.
In the case of `CCCCOCN(C(=O)CCl)c1c(CC)cccc1CC`, the AC50 was 35.3 µM (active).
With `O=C(O)c1c(Cl)ccc2cc(Cl)cnc12` the outcome was “inactive”.
For `CO/N=C(/C1=NOCCO1)c1ccccc1Oc1ncnc(Oc2ccccc2Cl)c1F`, the outcome was “inactive”.
For `CC1(C)C(C=C(Cl)Cl)C1C(=O)OC(C#N)c1cccc(Oc2ccccc2)c1` (configuration not stated), the outcome was “inactive”.
For `Nc1c(Cl)c(Cl)nc(C(=O)O)c1Cl`, the outcome was “inactive”.
In the case of `CC1(C)CON(Cc2ccccc2Cl)C1=O`, the outcome was “inactive”.

Test: APR_HepG2_MicrotubuleCSK_24hr: Apredica 24-hour HepG2 Assay for Microtubule CSK Stabilty (AID 2282909)
Settings: HepG2 microtubule cytoskeleton imaging, actives raise or lower the signal
In short: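 Read-out: alpha-tubulin immunofluorescence intensity by automated high-content imaging of fixed HepG2 cells after 24 h compound treatment. Ten concentrations, 0.39 to 200 uM, in duplicate; DMSO 0.5% v/v. Taxol positive control; DMSO-normalized bidirectional curve fitting.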
With `N#CN=C1SCCN1Cc1ccc(Cl)nc1` the outcome was “inactive”.
With `CCCC(=NOCC)C1=C(O)CC(CC(C)SCC)CC1=O` (configuration not stated) the outcome was “inactive”.
In the case of `CC1(C)CCC(=Cc2ccc(Cl)cc2)C1(O)Cn1cncn1` (configuration not stated), the outcome was “inactive”.
With `Cc1cc(C)nc(Nc2ccccc2)n1` the outcome was “inactive”.
In the case of `CCOc1nc(C(Cl)(Cl)Cl)ns1`, the outcome was “inactive”.
For `CC(C)Nc1nc(Cl)nc(NC(C)C)n1`, the outcome was “inactive”.
In the case of `O=c1n(Cl)c(=O)n(Cl)c(=O)n1Cl`, the outcome was “inactive”.
For `CCCN(CC)CC1COC2(CCC(C(C)(C)C)CC2)O1` (configuration not stated), the AC50 was 100 µM (active).
For `Cc1nc(N(C)C)nc(OC(=O)N(C)C)c1C`, the outcome was “inactive”.
For `Clc1nc(Cl)nc(Nc2ccccc2Cl)n1`, the outcome was “inactive”.
In the case of `CS(=O)(=O)c1ccc(C(=O)C2C(=O)CCCC2=O)c([N+](=O)[O-])c1`, the outcome was “inactive”.
With `Nc1c(Cl)c(F)nc(OCC(=O)O)c1Cl` the outcome was “inactive”.
For `CCN(CC)c1nc(C)cc(OP(=S)(OC)OC)n1`, the outcome was “inactive”.
In the case of `CCCCC(O)(Cn1cncn1)c1ccc(Cl)cc1Cl` (configuration not stated), the AC50 was 103 µM (active).
With `COc1ccc(-c2ccccc2)cc1NNC(=O)OC(C)C` the outcome was “inactive”.
For `CSC(=O)c1c(C(F)F)nc(C(F)(F)F)c(C(=O)SC)c1CC(C)C`, the outcome was “inactive”.
For `CCOC(=O)C(C)OC(=O)c1cc(Oc2ccc(C(F)(F)F)cc2Cl)ccc1[N+](=O)[O-]` (configuration not stated), the outcome was “inactive”.
For `O=P(O)(O)CCCl`, the outcome was “inactive”.
In the case of `COCC(C)N(C(=O)CCl)c1c(C)csc1C` (configuration not stated), the outcome was “inactive”.
With `COC(=O)c1c(C(F)F)nc(C(F)(F)F)c(C2=NCCS2)c1CC(C)C` the AC50 was 91.6 µM (active).
With `CCN(CC)C(=O)C(C)Oc1cccc2ccccc12` (configuration not stated) the outcome was “inactive”.
In the case of `CNC(=O)N(C)c1nnc(C(C)(C)C)s1`, the outcome was “inactive”.
With `CCOP(=O)(OCC)Oc1nc(Cl)c(Cl)cc1Cl` the outcome was “inactive”.
For `CC(C)C1(C)N=C(c2ncccc2C(=O)O)NC1=O` (configuration not stated), the outcome was “inactive”.
With `CC(C)N1C(=O)c2ccccc2NS1(=O)=O` the outcome was “inactive”.
In the case of `COC(=O)NC(=S)Nc1ccccc1NC(=S)NC(=O)OC`, the AC50 was 28.6 µM (active).
With `CC(C)(C)C(=O)C(Oc1ccc(Cl)cc1)n1cncn1` (configuration not stated) the outcome was “inactive”.
For `CCC(C)n1c(=O)[nH]c(C)c(Br)c1=O` (configuration not stated), the outcome was “inactive”.
For `CCNP(=S)(OC)O/C(C)=C/C(=O)OC(C)C` (configuration not stated), the outcome was “inactive”.
In the case of `CC(C)NC(=O)N1CC(=O)N(c2cc(Cl)cc(Cl)c2)C1=O`, the outcome was “inactive”.
In the case of `CCCCOCN(C(=O)CCl)c1c(CC)cccc1CC`, the AC50 was 31.2 µM (active).
In the case of `O=C(O)c1c(Cl)ccc2cc(Cl)cnc12`, the outcome was “inactive”.
With `CO/N=C(/C1=NOCCO1)c1ccccc1Oc1ncnc(Oc2ccccc2Cl)c1F` the outcome was “inactive”.
With `CC1(C)C(C=C(Cl)Cl)C1C(=O)OC(C#N)c1cccc(Oc2ccccc2)c1` (configuration not stated) the outcome was “inactive”.
With `Nc1c(Cl)c(Cl)nc(C(=O)O)c1Cl` the outcome was “inactive”.
With `CC1(C)CON(Cc2ccccc2Cl)C1=O` the outcome was “inactive”.

Source: PubChem BioAssay (EPA / NIEHS)
